Where “and” joins values, the source holds several entries; their conditions need not be identical. Equal entries are not always repeated. Compounds without any hit were thinned out: in the full panel of roughly 79,000, 15% have a hit. Values without a mark were called inactive. Calls of active or inactive are those of the source. No stated cut-off is given here; in the data, active means growth inhibition above about 70%; inactive means the rest.

The nature of test [1]: NCI Yeast Anticancer Drug Screen. Data for the rad50 strain (AID 155).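 Further: 0% = growth of vehicle-only cultures of the same strain.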 To be noted: S. cerevisiae rad50 strain growth inhibition; at 50.0 µM; stronger effect = higher value. The essentials: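 Compounds were tested on a yeast strain with an engineered DNA damage repair alteration; the reported value is growth inhibition normalised to vehicle treatment.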
A short description of test [2]: NCI Yeast Anticancer Drug Screen. Data for the mec2-1 strain (AID 157). To be noted: S. cerevisiae mec2-1 strain, at 50.0 µM, stronger effect = higher value. The essentials: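 Mutant yeast (mec2-1) grown with compound; growth inhibition relative to vehicle control reported.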
Test [3] can be described thus: NCI Yeast Anticancer Drug Screen. Data for the sgs1 mgt1 strain (AID 161).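 Further: 0% = growth of cultures given vehicle only.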 As to conditions: S. cerevisiae sgs1 mgt1 strain, at 50.0 µM, stronger effect = higher value. In a few lines: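 Yeast cells carrying a defined DNA-repair defect were exposed to test compounds. Growth inhibition was measured relative to vehicle-treated controls.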
Test [4] can be described thus: NCI Yeast Anticancer Drug Screen. Data for the cln2 rad14 strain (AID 165).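 Further: 0% = growth equal to vehicle treated cultures.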 To be noted: S. cerevisiae cln2 rad14 strain, at 50.0 µM, stronger effect = higher value. The essentials:
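Readout is yeast growth inhibition versus vehicle-treated controls, using a strain with cln2 and rad14 alterations exposed to compound.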

Test [5] is described as follows: NCI Yeast Anticancer Drug Screen. Data for the bub3 strain (AID 167). To be noted: S. cerevisiae bub3 mutant strain, at 50.0 µM, stronger effect = higher value. The essentials: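 Growth of a checkpoint-deficient yeast mutant is measured after compound exposure. Values represent inhibition relative to vehicle.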
Test [6] can be described thus: NCI Yeast Anticancer Drug Screen. Data for the mlh1 rad18 strain (AID 175). As to conditions: S. cerevisiae mlh1 rad18 strain growth inhibition; at 50.0 µM; stronger effect = higher value. In a few lines:
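Genetically defined yeast (DNA repair-deficient) exposed to compounds; growth inhibition determined relative to vehicle.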

On to `NC(Cc1ccc(Cl)cc1)P(=O)(O)O` (stereo unspecified), for which the growth inhibition was 7.7% in test [1]; -4.35% in test [2]; -6.75% in test [3]; -53.9% in test [4]; -12.1% in test [5]; -16.1% in test [6].
Regarding `CN(C)c1ccccc1CN1CCCN(Cc2ccccc2N(C)C)C1c1ccc(N(CCCl)CCCl)cc1`, the growth inhibition in test [1] was 92.4% (active); in test [2], 40.4%; in test [3], 93.5% (active); in test [4], 57.4%; in test [5], 15.1%; in test [6], 90.8% (active).
For `COc1cc2c(c(OC)c1OC)-c1ccc(O)cc1C(NC(C)=O)CC2` (stereo unspecified), the growth inhibition was -13.2% in test [1]; -18.8% in test [2]; -4.1% in test [3]; 17.4% in test [4]; 0.65% in test [5]; 31.2% in test [6].
For the compound `O=[N+]([O-])C1CC/C(=N/O)c2nonc21` (stereo unspecified), the growth inhibition in test [1] is 0.3%; in test [2] it was 9.5%; in test [3], 18.5%; in test [4], 19.6%; in test [5], 5.3%; in test [6] it was 18.6%.
Regarding `CC(C)N(C(=O)SCC(Cl)=C(Cl)Cl)C(C)C`, the growth inhibition is -2.95% in test [1]; -15.8% in test [2]; -0.35% in test [3]; -3.05% in test [4]; -12.3% in test [5]; 30% in test [6].
With `C1=[N+]2CCCC2Cc2ccc3ccccc3c21` (stereo unspecified), the growth inhibition was -17.8% in test [1]; -6.1% in test [2]; -4.15% in test [3]; -16.4% in test [4]; -4.6% in test [5]; -8.85% in test [6].
Regarding `C1CC[N-]CC1.CC(=N\O)/C(C)=N/O.CC(=N\O)/C(C)=N/O.N#C[CH-]CC#N.[Co+2]`, the growth inhibition is 31.4% in test [1]; 19.2% in test [2]; 25.3% in test [3]; -19.4% in test [4]; 28.5% in test [5]; 38.9% in test [6].
As for `CC12CCC(OC3OC(CO)C(OC4OC(CO)C(O)C(O)C4O)C(O)C3O)CC1CCC1C2CCC2(C)C(C3=CC(=O)OC3)CCC12O` (stereo unspecified), the growth inhibition in test [1] was 15.8%; in test [2], -3.95%; in test [3] it was -14.2%; in test [4], -7.95%; in test [5], 13.6%; in test [6], 6.85%.
Take `CNC(=O)O/N=C/c1cccc(/C=N/OC(=O)NC)c1`: the growth inhibition in test [1] was -0.1%; in test [2] it was 14.3%; in test [3] it was 3.35%; in test [4], 49.5%; in test [5], 28.8%; in test [6], 11.2%.
Consider `CC(C)CCC(=O)OC1CCC2(C)C(=CCC3C4CCC(=O)C4(C)CCC32)C1` (stereo unspecified), for which the growth inhibition in test [1] is 3.35%; in test [2], 12.1%; in test [3], 5.35%; in test [4] it was -18.7%; in test [5], -1.9%; in test [6], 13.2%.
In the case of `NC(C(=O)[O-])C(=O)[O-].NC1CCCCC1N.[Pt+4]`, the growth inhibition was 7.35% in test [1]; -5.95% in test [2]; 5.75% in test [3]; -31.6% in test [4]; -17.9% in test [5]; -3.2% in test [6].
`COC(=O)C1C(OC(=O)C(Cl)(c2ccccc2)c2ccccc2)CC2CCC1N2C` (stereo unspecified): the growth inhibition in test [1] is -5.25%; in test [2], -6.35%; in test [3], -19.6%; in test [4] it was 7.65%; in test [5] it was -21.1%; in test [6] it was -6.9%.
With `NCC(O)c1ccc2c(c1)OCO2` (stereo unspecified), the growth inhibition in test [1] is -48.8%; in test [2], -12.7%; in test [3], -11.3%; in test [4], -31.4%; in test [5], -1.4%; in test [6], -8.65%.
On to `N#CCc1ccccc1`, for which the growth inhibition is 8.5% and -45.5% in test [1]; 17.6% and 3.2% in test [2]; -7.35% and -21.4% in test [3]; 13.7% and 5.6% in test [4]; 15.4% and -1.05% in test [5]; 4.85% and -6.65% in test [6].
Regarding `O=[N+]([O-])NC1=NCCN1CCO`, the growth inhibition in test [1] is -8.85%; in test [2] it was -3.95%; in test [3] it was -2.15%; in test [4] it was -16.6%; in test [5], -26.1%; in test [6], -18.9%.
In the case of `CCN1CC2(C)CCC(OC)C34C5CC6CCC(O)(C5C(=O)O6)C(C(O)C23)C14` (stereo unspecified), the growth inhibition in test [1] was -9.45%; in test [2], -44%; in test [3] it was 2%; in test [4] it was -0.5%; in test [5], -34.1%; in test [6], -57.7%.
Take `O=C(O)c1cc(Cc2ccc(O)c(C(=O)O)c2)ccc1O`: the growth inhibition in test [1] was -24.2% and -8.25%; in test [2], 3.15% and -18.5%; in test [3], -18.3% and 8.2%; in test [4], -0.5% and -39.9%; in test [5] it was -13.4% and 33.9%; in test [6], -23.9% and -10.8%.
As to `O=[N+]([O-])c1cccc2c([N+](=O)[O-])cccc12`, the growth inhibition in test [1] was 3.6%; in test [2] it was 5.2%; in test [3], -1.15%; in test [4], -4.85%; in test [5] it was -0.7%; in test [6] it was 0.05%.
Regarding `CCOP(=O)(OCC)/C(C#N)=C(\C)c1ccco1`, the growth inhibition in test [1] is -26.4%; in test [2] it was -28.9%; in test [3] it was -15.3%; in test [4], -18.4%; in test [5], -11.6%; in test [6] it was -1.2%.
Turning to `O=c1cc[cH-]o1.[C-]#[O+].[C-]#[O+].[C-]#[O+].[C-]#[O+].[C-]#[O+].[C-]#[O+].[CH-]=O.[Co+2].[Co]`, the growth inhibition was -14.5% and -3.2% in test [1]; -4.15% and 4.75% in test [2]; 0.5% and -6.75% in test [3]; -10.5% and 6.25% in test [4]; -8.4% and 21.8% in test [5]; 9.6% and 4.05% in test [6].
Consider `CN1C[C@H]2[C@@H](C1=O)[C@H](c1ccccc1)ON2C`, for which the growth inhibition is -16.4% in test [1]; -55.2% in test [2]; -34% in test [3]; 13.6% in test [4]; 5.85% in test [5]; -1.85% in test [6].
As for `CC1CN(C2CCCCC2)CO1` (stereo unspecified), the growth inhibition is -0.6% in test [1]; -30.8% in test [2]; 0.8% in test [3]; -10.8% in test [4]; -20.5% in test [5]; -32.2% in test [6].
With `CC(C)CCCC(C)[C@H]1CCC2[C@@H]3CCC4Cc5nc6c(nc5C[C@]4(C)C3CC[C@@]21C)CC1CC[C@@H]2C(CC[C@@]3(C)C2CC[C@@H]3O)[C@@]1(C)C6` (stereo partly specified), the growth inhibition is -7.05% in test [1]; -37.7% in test [2]; -12% in test [3]; -7.9% in test [4]; 12.8% in test [5]; 7.95% in test [6].
Take `CCCCOP(=O)(CCCC)OCCCC.CCCCOP(=O)(CCCC)OCCCC.CCCCOP(=O)(CCCC)OCCCC.CCCCOP(=O)(CCCC)OCCCC.O.O.[Co+2].[O-][Cl+3]([O-])([O-])O`: the growth inhibition was 25.4% in test [1]; 5.55% in test [2]; 7.35% in test [3]; 17.6% in test [4]; 19.8% in test [5]; 5.8% in test [6].
In the case of `O=[N+]([O-])C(CO)CCC(CO)[N+](=O)[O-]` (stereo unspecified), the growth inhibition is -6.6% in test [1]; -14% in test [2]; -3.9% in test [3]; -18.8% in test [4]; -15.7% in test [5]; -15.5% in test [6].
With `CC([NH-])C(=O)O.CC([NH-])C(=O)O.[Cu+2]` (stereo unspecified), the growth inhibition in test [1] was -0.95%; in test [2] it was 11.3%; in test [3], 15.6%; in test [4], -40.1%; in test [5], -15.9%; in test [6] it was 19.6%.
In the case of `CCN(CC)CCN1CC2CCCCC2C1` (stereo unspecified), the growth inhibition in test [1] is 4.25%; in test [2] it was 0.35%; in test [3], 1%; in test [4], 5.45%; in test [5] it was 11.6%; in test [6], 3%.
As to `O=C=Nc1ccccc1Cl`, the growth inhibition is 12.5% in test [1]; 3.1% in test [2]; -1.15% in test [3]; 5.45% in test [4]; 4.2% in test [5]; 5.15% in test [6].
With `O/N=C1\CN2CCC1CC2`, the growth inhibition in test [1] is 15.9%; in test [2] it was 13.2%; in test [3], 1.7%; in test [4], 15.4%; in test [5] it was 10.4%; in test [6], 20.3%.
Turning to `c1ccc(P(CCP(CCP(c2ccccc2)c2ccccc2)c2ccccc2)CCP(c2ccccc2)c2ccccc2)cc1` (stereo unspecified), the growth inhibition in test [1] was -5.15% and 0.15% and 8.05%; in test [2], -5.7% and 34.8% and 10.3%; in test [3] it was -18.6% and 18.4% and -0.95%; in test [4] it was -8.05% and -20.2% and 7.15%; in test [5], 0.45% and 2.95% and 21.9%; in test [6], -5.95% and 29.8% and 11.2%.
Consider `CCCCP(=O)(CCCC)CCCC.CCCCP(=O)(CCCC)CCCC.CCCCP(=O)(CCCC)CCCC.CCCCP(=O)(CCCC)CCCC.[Ce+3].[O-][Cl+3]([O-])([O-])O`, for which the growth inhibition was 43.9% in test [1]; 36.3% in test [2]; 30.6% in test [3]; 33.9% in test [4]; 62.1% in test [5]; 42.4% in test [6].

Values taken from PubChem BioAssay (NCI).
